Screens: PubChem, National Center for Advancing Translational Sciences (NCATS)
An excerpt weighted towards active compounds, which were near 1.7% of everything screened.
TRPML1 blocker – human mucolipin-1 channel inhibition. Q9GZU1. TRPML1-inducible cells, Ca2+ dye fluorescence, FDSS; active compounds read low; inhibition of EC80 agonist-evoked calcium signal. activity change, negative = inhibition, % (test concentration not listed). actives 0.02% (n = 390,000). AID 624415; in the data active = activity change below about -50%; inconclusive = between about -30% and that limit;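 note: stimulus is agonist 54-4 at its EC80 concentration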
Target sequence (Q9GZU1 whole entry, looked up): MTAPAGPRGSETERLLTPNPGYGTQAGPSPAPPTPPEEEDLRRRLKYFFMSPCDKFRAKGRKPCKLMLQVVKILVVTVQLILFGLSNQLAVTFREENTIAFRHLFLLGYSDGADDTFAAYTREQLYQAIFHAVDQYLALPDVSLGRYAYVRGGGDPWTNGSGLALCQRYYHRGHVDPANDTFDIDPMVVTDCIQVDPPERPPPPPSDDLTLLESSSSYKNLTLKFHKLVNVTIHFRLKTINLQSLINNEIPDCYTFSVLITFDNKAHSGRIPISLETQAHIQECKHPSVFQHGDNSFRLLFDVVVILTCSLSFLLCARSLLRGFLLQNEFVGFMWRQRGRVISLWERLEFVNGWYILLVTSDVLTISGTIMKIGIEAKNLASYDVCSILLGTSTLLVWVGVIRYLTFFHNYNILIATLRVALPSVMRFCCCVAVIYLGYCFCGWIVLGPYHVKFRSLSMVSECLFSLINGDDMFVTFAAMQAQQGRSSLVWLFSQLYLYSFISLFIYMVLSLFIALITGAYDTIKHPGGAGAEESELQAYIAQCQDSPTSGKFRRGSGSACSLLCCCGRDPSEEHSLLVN
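TRPML1-DL cells, Tet-induced overnight (~16 h, 37 °C) at 1,500 cells/well, were loaded with Ca8 no-wash dye plus quencher for 45-90 min at room temperature. Compounds were pinned during FDSS kinetic reading; agonist 54-4 at EC80 (4 uM final) then added.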
TRHR agonist – activates the human TRH receptor | P34981 | TRHR cells, calcium flux fluo-8, FDSS agonist mode | activation, % at 2 µM | actives 0.18% (n = 360,000); in the data active = activation above about 30%
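Read-out: compound-evoked intracellular calcium rise in TRHR cells, fluo-8 dye, kinetic FDSS fluorescence at 1 s/cycle following a 10-cycle baseline. Cells cultured overnight before dye loading (30 min–1.5 h, RT).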
TRHR PAM – allosterically enhances the human TRH receptor. P34981. TRHR cells, fluo-8 calcium fluorescence, EC20 TRH enhancement. enhancement, % at 2 µM. actives 0.66% (n = 360,000); in the data active = enhancement above about 30%
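Enhancer read-out: after compound pinning and an initial kinetic agonist-mode read, an EC20 of TRH (10 nM final) was injected and fluo-8 calcium signal (Ex 480/Em 530) followed at 1 s/cycle for 100 cycles in TRHR-expressing cells.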
KCNH2 3.1 block – blocks the human KCNH2 3.1 channel isoform. U2OS KCNH2 3.1, thallium flux FluxOr; active compounds read low. activity change, % (tested at about 1.8 µM). actives 0.95% (n = 340,000). AID 720553;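 active = maximum activity change below -70%; inconclusive = maximum activity change from -70% to -50%; inactive = maximum activity change above -50%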;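 note: thallium influx rate constant from kinetic fluorescence after stimulation buffer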
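Channel expression came from 3.1 mutant virus (1.77 x 10^8 /mL) applied to suspended U2OS cells for 4 h. Flux was tracked with FluxOr dye plus Red40 quencher, and kinetic rate constants normalized to controls.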
TRPML1 ag – agonists of human TRPML1 channel; Q9GZU1; AID 624414; activation, % (no concentration beside the values); actives 0.12% (n = 410,000); TRPML1-expressing cells, Ca2+ dye fluorescence, FDSS; in the data active = activation above about 50%; inconclusive = mostly about 30% to 49%
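Calcium fluorescence on an FDSS kinetic reader gave the read-out. Tet-induced TRPML1-DL cells were plated overnight, dye-loaded (Ca8 with quencher, 45-90 min, room temperature, dark), then read 110 s after compound addition, and again 110 s after 4uM final 54-4 (EC80).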
hERG WT inh – blocks the wildtype human KCNH2 potassium channel. activity change, % at 1.84 µM. actives 0.37% (n = 340,000). Q12809. U2OS, BacMam KCNH2, thallium flux FluxOr; active compounds read low;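 active = maximum activity change below -70%; inconclusive = maximum activity change between -70% and -50%; inactive = maximum activity change above -50%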
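U2OS cells transduced with wild-type KCNH2 virus are loaded with FluxOr dye for 45 min, and thallium flux is measured in kinetic reads before and after stimulation buffer. Rate constants are normalized to DMSO controls.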
Numbers stand for hits; i = inactive; ? = inconclusive; nt = no result given.

SMILES | TRPML1 blocker | TRHR agonist | TRHR PAM | KCNH2 3.1 block | TRPML1 ag | hERG WT inh
CCOc1ccc(N(CC(=O)NC2CCCCC2)C(=O)CCC(=O)Nc2nccs2)cc1 | i | i | i | -91 | i | i
O=C(O)c1ccccc1-c1c2cc(I)c(=O)c(I)c-2oc2c(I)c(O)c(I)cc12 | -90 | nt | nt | i | 177 | i
COc1ccc(N=Cc2c(O)c3ccccc3n2C(C)=O)cc1 | i | 34 | i | i | i | i
CC(C)Cc1ccc(CN2CCC(n3nccc3NC(=O)C3CCCC3)CC2)cc1 | i | i | i | -103 | i | -73
CC(C(=O)Nc1cccc([N+](=O)[O-])c1)[n+]1ccccc1 (centres undefined) | i | i | 31 | i | i | nt
Clc1ccc(C2=C3CCCCn4c(-c5ccccc5)c[n+](c43)C2)cc1 | i | i | i | i | i | i
CCOC(=O)C1=C(CNCc2ccccc2)NC(=O)NC1c1ccc(C)cc1 (centres undefined) | i | i | i | nt | i | nt
Cc1ccc(N(c2ncnc(N)c2[N+](=O)[O-])C2CCCCC2)cc1 | i | i | i | -86 | i | i
Cc1cccc(Nc2ncccc2C(=O)NCc2cccs2)c1C | i | i | i | -73 | i | i
CC(C)Cn1cnc2c1c(=O)[nH]c(=O)n2Cc1ccccc1 | i | i | i | -82 | i | i
Cc1ccc(C)c(S(=O)(=O)N2CCN(C(=O)C3CCN(c4ncnc5sc(C)c(C)c45)CC3)CC2)c1 | i | i | 34 | i | 74 | i
CC1CN(CCC(=O)Nc2ccccc2F)CC(C)O1 (centres undefined) | i | i | i | i | i | i
O=C(O)/C=C/c1cc(F)c(S(=O)(=O)N2CCN(S(=O)(=O)c3ccc4c(c3)OCCO4)CC2)cc1F | nt | i | i | nt | nt | nt
Cc1ccc(C(=O)NC2CCN(CCCC(=O)c3ccc(F)cc3)CC2)cc1 | i | i | i | i | i | i
Cc1cccc(Cn2c(=O)n(CCCC(=O)NCc3ccccc3Cl)c(=O)c3ccccc32)c1 | i | i | i | nt | i | nt
COc1ccc(CCN2C(=O)c3[nH]nc(-c4ccccc4O)c3C2c2ccc(OC)cc2)cc1 (centres undefined) | i | i | i | nt | i | nt
O=C(Nc1cc2c3c(c1)CC(=O)N3CCC2)c1ccccc1Br | i | i | 33.9 | i | i | i
Cc1ccc(Cl)cc1NC(=O)CCn1c(=O)c2cccn2c2cccnc21 | i | i | i | nt | i | nt
Cc1cc2nc3c(=O)n(C4CCCCC4)c(=O)[nH]c3nc2cc1N | i | 119 | i | i | 87 | i
CC(C)(C)C1CCc2nc(NC(=O)c3cccc(Cl)c3)sc2C1 (centres undefined) | i | i | i | nt | i | nt
CC(C)CCC(CCNCc1ccccn1)c1ccc2c(c1)OCO2 (centres undefined) | i | i | i | -95 | i | ?
COc1ccccc1Nc1nc(N)nc(-c2oc3ccccc3c2C)n1 | i | i | i | nt | i | i
Cc1ccccc1CN1Cc2cccc3c2[C@H](C=CC3)CC1=O | nt | nt | nt | nt | i | nt
Cc1ccc(CN2CC(C(=O)N3CCN(S(=O)(=O)c4ccc(C(C)C)cc4)CC3)CC2=O)cc1 (centres undefined) | i | i | i | -79 | i | i
Clc1ccc(Cn2nnc(-c3ccc(N4CCOCC4)cc3)n2)cc1 | i | i | i | -73 | i | i
SMILES | TRPML1 blocker | TRHR agonist | TRHR PAM | KCNH2 3.1 block | TRPML1 ag | hERG WT inh
COc1ccc2nc(NC(=O)CSc3ccccc3)sc2c1 | i | i | 32 | i | i | i
COc1ccc(NC(=O)COc2cccc(-n3cnnn3)c2)cc1 | i | i | i | i | i | i
CCN(CCNC(=O)C1CCN(Cc2nc(-c3cccc(Cl)c3)oc2C)CC1)c1ccccc1 | i | i | i | i | i | i
Cc1ccc(NC(=O)C2CC(=O)N(c3ccccc3Cl)C2)cc1S(=O)(=O)N1CCOCC1 (centres undefined) | i | nt | nt | i | i | i
CNc1oc(-c2ccccc2)nc1C#N | i | i | i | -81 | i | i
Cc1ccc(Nc2c(-c3ccc(N4CCOCC4)cc3)nc3c(C)cccn23)cc1 | i | i | i | nt | i | nt
CCc1cccc(NC(=O)C2CCCN2S(=O)(=O)c2ccc3nc(-c4ccccc4)[nH]c3c2)c1 (centres undefined) | i | i | i | nt | i | nt
Cc1ccc(OCc2nnc(SCC(=O)N3C(C)CCCC3C)o2)cc1 (centres undefined) | i | i | i | i | i | i
COc1cc(OC)c(OC)cc1CN1CCCC(C(=O)c2sccc2C)C1 (centres undefined) | i | i | i | i | i | i
Cc1ccccc1Nc1nc(N)nc(-c2oc3ccccc3c2C)n1 | i | i | 35 | i | i | i
C[C@H](CO)N1C[C@H](C)[C@@H](CN(C)C(=O)c2ccc3c(c2)OCO3)Oc2cc(/C=C/c3ccccc3)ccc2S1(=O)=O | i | nt | nt | i | i | i
Cc1ccc(/C(N)=N/OC(=O)C23CC4CC(CC(C4)C2)C3)cc1 | i | i | i | i | i | i
Cc1cc(C)nc(N2CCCC(C(=O)NCc3cccs3)C2)n1 (centres undefined) | i | i | 30 | i | i | i
CCOc1ccc2nc(NC3=NC(C)(C)C=C(C)N3)nc(C)c2c1 | i | i | 32.1 | i | i | i
CCN1CCN(CCNC(=O)Nc2ccc([N+](=O)[O-])cc2)CC1 | i | i | i | i | i | i
COc1ccc(OCC(=O)c2c[nH]c3ccccc23)cc1 | i | i | i | i | i | i
CN(C)c1ccc(/C=C/c2nc3ccccc3c(=O)n2-c2ccc(C(=O)O)cc2)cc1 | i | 121 | 30 | i | 64 | i
CC12CN3CC(C)(CN(C1)C3c1ccccc1F)C2 (centres undefined) | i | i | i | -99 | i | i
CC[n+]1ccc(/C=C/c2c[nH]c3ccccc23)cc1 | i | i | i | i | i | i
CN(C)S(=O)(=O)c1ccc(N2CCCC2)c(C(=O)NCc2ccc(Cl)cc2)c1 | i | i | i | i | 75 | i
Cc1ccc(Nc2nc(N)[nH]c(=O)c2N=O)cc1 | i | i | i | i | i | i
CCOC(=O)c1cc(-c2ccc(OC)cc2)n(CCC(=O)NCc2ccc(OC)cc2)c1C | i | i | i | nt | i | nt
CN(C)S(=O)(=O)c1ccc(N2CCCC2)c(C(=O)N2CCN(c3ccc([N+](=O)[O-])cc3)CC2)c1 | i | i | i | -116 | i | -83
